Measured values: PubChem BioAssay (NCATS)
Inconclusive results are not listed. The source made the active and inactive calls. Unless noted, calls come from the whole dose curve; as a rule, active = well fitted curve in the direction sought with a large enough effect; inconclusive = small, poorly fitted or top-dose-only effect, or another doubt; inactive = no such curve, though single readings can be large; an effect the other way counts as inactive or inconclusive.

Tests used:
[1] = Cytometric Cell-Based qHTS for Inhibitors of the mTORC1 Signaling Pathway in MEF (Tsc2-/-, p53-/-) Cells (AID 2660);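 note: Tsc2 and p53 null MEFs carrying empty vector with compound for 24 h; percent of cells above a phospho-rpS6 to PI ratio cutoff in each well; series mostly up to about 38 µM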
In short: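 Cells are plated, treated with compound for 24 hrs at 37 degree Celsius, then fixed, blocked and immunostained for phospho-rpS6 Ser235/236. Propidium iodide counterstain follows. Per-well % positive cells is derived from the PI-normalized phospho-S6 signal.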

[2] = High Content Imaging Cell-Based qHTS for Inhibitors of the mTORC1 Signaling Pathway in MEF (Tsc2-/-, p53-/-) Cells (AID 2666);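 note: percent of cells scored positive for phospho-rpS6 Ser235/236 immunostaining by imaging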
In short: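 Cells were plated, dosed with compound after 24 hrs, and incubated another 24 hrs at 37 degree Celsius. Fixed cells were immunostained for phospho-rpS6 Ser235/236 and counterstained, and the normalized signal was scored as % active cells against rapamycin and DMSO controls.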

[3] = High Content Imaging Cell-Based qHTS for Inhibitors of the mTORC1 Signaling Pathway in MEF Cells (AID 2667);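 note: Tsc2-/- p53-/- MEFs stably re-expressing wild-type Tsc2 exposed 24 h; series mostly up to about 38 µM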
In short: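 Immunofluorescence for rpS6 phosphorylation in MEFs of Tsc2-/-, p53-/- background rescued with WT Tsc2. Compound exposure lasted 24 hrs. Inhibition was scored against rapamycin-treated control wells.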

[4] = Cytometry Cell-Based qHTS for Inhibitors of the mTORC1 Signaling Pathway in MEF cells (AID 2668);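 note: Tsc2-/- p53-/- mouse embryonic fibroblasts stably re-expressing wild-type Tsc2; percent cells positive for phospho-rpS6 Ser235/236 relative to propidium iodide stain; series mostly up to about 38 µM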
In short: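 Tsc2-/-, p53-/- MEFs re-expressing WT Tsc2; cpd 24 hrs, 37 degree Celsius; PFA fix, Alexa-488 p-rpS6 (Ser235/236) Ab 2 hrs RT, PI counterstain; Acumen 488nm scan; p-S6/PI ratio → % positive cells; PI count = viability.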

[5] = Validation screen for small molecules that induce DNA re-replication in MCF 10A normal breast cells (AID 463097); note: nearly all actives have a fitted effect of over 60% in size
In short: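 Image-based qHTS: normal breast cells are incubated with compound for 48 hr, stained with Hoechst, and scanned for total nuclear fluorescence. Compounds raising the fraction of nuclei with elevated DNA content count as re-replication inducers.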

[6] = biological target: Ubiquitin carboxyl-terminal hydrolase 2 (Homo sapiens) (UniProt O75604); assay: qHTS Validation Assay for Inhibitors of Ubiquitin-specific Protease USP2a Using CHOP2 as the Reporter (AID 463106)
In short: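 10nM USP2 core + cpd, 30min RT; add 25nM Ub-CHOP2/25nM substrate; 60min RT; FI 485/531nm. Buffer Tris pH 8.0, CaCl2, BME, CHAPS. Norm. to NEM = 100% inhibition; time-zero read flags fluorescent artifacts.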

[7] = biological target: DNA polymerase III PolC-type (Bacillus subtilis (strain 168)) (UniProt P13267); assay: qHTS Validation Assay for the Inhibitors of DNA Replication in Gram-Positive Bacteria (AID 485295);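 note: reconstituted holoenzyme with PolC plus beta clamp SSB and primase; PicoGreen fluorescence of double-stranded DNA made on primed circular M13 template; series mostly up to about 57 µM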
In short: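 First, compound is mixed with the reconstituted replication complex and held at room temperature. Next, circular single-stranded M13Gori with nucleotides starts synthesis. Finally, PicoGreen in EDTA halts the reaction and stains double-stranded product for fluorescence reading.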

[8] = biological target: Tumor susceptibility gene 101 protein (Homo sapiens) (UniProt Q99816); assay: qHTS Validation Assay for Iinhibitors of HIV-1 Budding by Blocking the Interaction of PTAP/TSG101 (AID 485342; calls by dose curve)
In short: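 Binding of a FITC-tagged PTAP-motif peptide (50 nM) to the Tsg101 binding domain (10 uM) is monitored by fluorescence polarization. Compounds are pin-delivered before peptide addition, and incubation runs 20 min at room temperature.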

[9] = qHTS Validation Assay to Find Inhibitors of Chronic Active B-Cell Receptor Signaling (AID 485345; active = well fitted curve in the direction sought with a large enough effect in the main read-out, with a control signal flat, not every such curve was filed as active)
In short: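 Read-out: ratio of filter-corrected green (IkappaBalpha fusion) to red (native) luciferase signal in doxycycline-induced TMD8 cells after 4 h at 37C. Titration spanned 46 uM–3 nM; Data were normalised to basal cells and 10 uM MG-132 wells.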

[10] = biological target: ATP-dependent 6-phosphofructokinase (Trypanosoma brucei brucei) (UniProt O15648); assay: qHTS Validation Assay to Find Inhibitors of T. brucei phosphofructokinase (AID 485368)
In short: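 Enzyme reaction in triethanolamine buffer pH 8.0 with 5 mM MgCl2, 0.01% Tween20 and 0.1% BSA; PFK 1.25 nM, F6P 0.5 mM, ATP 0.1 mM, 45 min RT. ADP quantified by ADP-Glo.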

[11] = Quantitative high throughput screen for delayed death inhibitors of the malarial parasite plastid, 96 hour incubation (AID 488745);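 note: luciferase-expressing P. falciparum in erythrocytes at 2% hematocrit and 0.1% parasitemia; series mostly up to about 29 µM; nearly all actives have a fitted effect of over 70% in size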
In short: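 Growth of reporter-bearing P. falciparum in red cells is measured after 96 h with compound, covering two erythrocytic cycles. Luminescence from the integrated luciferase serves as the growth signal.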

[12] = biological target: Thioredoxin reductase 1, cytoplasmic (Rattus norvegicus) (UniProt O89049); assay: qHTS Assay for Substrates of Mammalian Selenoprotein Thioredoxin Reductase 1 (TrxR1) (AID 488772);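 note: NADPH fluorescence in the first read after selenite addition and not the 8 min delta; series mostly up to about 57 µM; a drop in NADPH fluorescence below the no-compound background marks a TrxR1 substrate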
In short: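 Quantitative HTS in Tris-HCl buffer at pH 7.5 with EDTA and Tween-20, using rat TrxR1, 400 uM NADPH and 400 uM selenite (final). A fall in initial NADPH fluorescence relative to background marked substrate behaviour.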

[13] = biological target: Thioredoxin reductase 1, cytoplasmic (Rattus norvegicus) (UniProt O89049); assay: qHTS Assay for Inhibitors of Mammalian Selenoprotein Thioredoxin Reductase 1 (TrxR1) (AID 488773); details: Potency: inhibition;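 note: drop in NADPH fluorescence over an 8 min run after selenite addition; series mostly up to about 57 µM; nearly all actives have a fitted effect of over 40% in size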
In short: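 Steps: enzyme (90 nM) plus NADPH (400 uM final), 5 min at ~22 deg C; compound added, 15 min; selenite (400 uM final) added; fluorescence followed for 8 min. Concentration-response curves derived from the normalized delta values.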

[14] = biological target: Flap endonuclease 1 (Homo sapiens) (UniProt P39748); assay: qHTS Validation Assay for the Inhibitors of Human Flap endonuclease 1 (FEN1) (AID 488816)
In short: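 Readings taken at 0 and 15 min after starting the reaction with 50 nM (final) substrate supplied the signal. Compounds had first sat with 10 nM FEN1 reagent for 15 min at room temperature. Values come from Hill-equation concentration-response fits.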

[15] = biological target: Chromobox protein homolog 1 (Homo sapiens) (UniProt P83916); assay: qHTS Validation Assay for Inhibitors of HP1-beta Chromodomain Interactions with Methylated Histone Tails (AID 488953);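 note: loss of AlphaScreen luminescence from HP1-beta binding biotinylated H3K9me3 peptide; series mostly up to about 110 µM; nearly all actives have a fitted effect of over 50% in size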
In short: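 Measured as loss of AlphaScreen luminescence from streptavidin donor and nickel acceptor beads (10 ug/mL final) bridging HP1-beta and biotin-H3(1-18)K9me3, each 50 nM. Compounds met the preassembled complex for 30 min at RT.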

[16] = Quantitative high throughput screen for delayed death inhibitors of the malarial parasite plastid, 48 hour incubation (AID 488752); note: nearly all actives have a fitted effect of over 65% in size
In short: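 One parasite generation (48 h, 37 C, 5% CO2) of luciferase-reporter P. falciparum in erythrocytes is run with test compound; decreased luminescence indicates inhibited growth.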

[17] = biological target: Methanococcus maripaludis chaperonin (MmCpn) (UniProt Q6LX38); assay: High-Throughput Screening for Modulators of Cytosolic Chaperonin Activity: MmCpn Primary Screen (AID 488978);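 note: 50 nM MmCpn enzyme hydrolysing 30 µM ATP at 37 °C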
In short: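 Steps: chaperonin 50 nM final; add compound, 5 min RT; start with ATP, 30 uM final; hold 10 min at 37C; add ADP Transcreener HTRF reagent, 5 min; read ex 320, em 590 and 665 nm.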

[18] = biological target: Beta-2 adrenergic receptor (Homo sapiens) (UniProt P07550); assay: qHTS validation assay of beta-arrestin-biased ligands of beta2-adrenergic receptor (AID 485366)
In short: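 Values derive from curve-fitted %Activity of a luminescent beta-arrestin recruitment reporter; compounds tested up to 46 microM on Tango cells for 18 hr at 37 degrees C, 5% CO2.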

[19] = biological target: M-phase phosphoprotein 8 (Homo sapiens) (UniProt Q99549); assay: qHTS Validation Assay for Inhibitors for MPP8 Chromodomain Interactions with Methylated Histone Tails (AID 488949);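 note: 50 nM MPP8 with 50 nM peptide preformed then compounds added for 30 min; AlphaScreen signal from MPP8 chromodomain bound to biotinylated H3K9me3 peptide; top concentration of the series differs between compounds; nearly all actives have a fitted effect of over 55% in size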
In short: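 50 nM MPP8 + 50 nM b-H3K9me3 peptide, PBS pH 7.4/0.01% Tween-20, 30 min RT; + cpd 30 min RT; + AlphaScreen donor/Ni-chelate acceptor beads 10 ug/mL final, 30 min dark; luminescence read.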

Measured: Potency

M-phase phosphoprotein 8 (Homo sapiens), sequence (Q99549 whole entry, looked up): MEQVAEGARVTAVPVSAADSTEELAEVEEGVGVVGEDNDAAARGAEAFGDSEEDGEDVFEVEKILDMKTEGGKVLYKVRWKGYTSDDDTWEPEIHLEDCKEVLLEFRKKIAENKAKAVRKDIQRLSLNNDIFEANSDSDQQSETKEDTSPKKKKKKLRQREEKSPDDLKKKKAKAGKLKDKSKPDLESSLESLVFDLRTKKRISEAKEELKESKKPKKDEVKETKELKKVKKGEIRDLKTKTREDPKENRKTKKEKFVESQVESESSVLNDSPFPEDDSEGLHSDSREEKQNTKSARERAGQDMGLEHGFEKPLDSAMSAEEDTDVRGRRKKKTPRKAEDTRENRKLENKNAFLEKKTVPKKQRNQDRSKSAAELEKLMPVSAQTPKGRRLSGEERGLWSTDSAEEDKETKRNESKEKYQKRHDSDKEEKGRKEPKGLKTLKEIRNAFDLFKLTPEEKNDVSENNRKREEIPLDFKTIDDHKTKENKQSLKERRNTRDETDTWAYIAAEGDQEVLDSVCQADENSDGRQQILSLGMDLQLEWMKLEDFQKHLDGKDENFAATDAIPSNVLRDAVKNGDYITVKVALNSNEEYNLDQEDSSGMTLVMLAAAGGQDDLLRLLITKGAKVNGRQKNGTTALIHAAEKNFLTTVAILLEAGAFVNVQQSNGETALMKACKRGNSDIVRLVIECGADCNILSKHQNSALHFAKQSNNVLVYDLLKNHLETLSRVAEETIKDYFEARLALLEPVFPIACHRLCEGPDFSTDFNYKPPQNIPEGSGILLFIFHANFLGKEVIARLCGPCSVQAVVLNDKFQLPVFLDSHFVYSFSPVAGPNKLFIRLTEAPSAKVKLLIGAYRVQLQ
Chromobox protein homolog 1 (Homo sapiens), sequence (P83916 whole entry, looked up): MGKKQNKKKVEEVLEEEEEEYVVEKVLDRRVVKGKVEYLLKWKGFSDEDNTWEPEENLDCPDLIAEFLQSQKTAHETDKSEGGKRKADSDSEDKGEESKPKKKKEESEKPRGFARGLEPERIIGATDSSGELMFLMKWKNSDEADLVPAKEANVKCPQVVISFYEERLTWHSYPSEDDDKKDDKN
Ubiquitin carboxyl-terminal hydrolase 2 (Homo sapiens), sequence (O75604 whole entry, looked up): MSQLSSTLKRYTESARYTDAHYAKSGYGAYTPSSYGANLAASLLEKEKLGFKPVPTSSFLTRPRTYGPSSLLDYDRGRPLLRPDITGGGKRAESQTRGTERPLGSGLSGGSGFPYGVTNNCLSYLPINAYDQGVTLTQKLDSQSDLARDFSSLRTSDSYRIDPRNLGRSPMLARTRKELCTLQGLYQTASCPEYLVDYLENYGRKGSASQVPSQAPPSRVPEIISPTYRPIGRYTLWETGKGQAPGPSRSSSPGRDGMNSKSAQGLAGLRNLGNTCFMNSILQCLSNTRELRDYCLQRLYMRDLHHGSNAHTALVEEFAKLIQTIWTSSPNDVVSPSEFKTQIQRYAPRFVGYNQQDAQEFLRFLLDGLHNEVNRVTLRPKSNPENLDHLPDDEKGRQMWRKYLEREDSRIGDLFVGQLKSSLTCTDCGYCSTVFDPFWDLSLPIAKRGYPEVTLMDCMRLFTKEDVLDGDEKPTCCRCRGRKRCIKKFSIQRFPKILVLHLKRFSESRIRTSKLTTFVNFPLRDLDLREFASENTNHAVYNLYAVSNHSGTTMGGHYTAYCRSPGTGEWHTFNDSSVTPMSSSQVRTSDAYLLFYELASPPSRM
Methanococcus maripaludis chaperonin (MmCpn), sequence (Q6LX38 1-543): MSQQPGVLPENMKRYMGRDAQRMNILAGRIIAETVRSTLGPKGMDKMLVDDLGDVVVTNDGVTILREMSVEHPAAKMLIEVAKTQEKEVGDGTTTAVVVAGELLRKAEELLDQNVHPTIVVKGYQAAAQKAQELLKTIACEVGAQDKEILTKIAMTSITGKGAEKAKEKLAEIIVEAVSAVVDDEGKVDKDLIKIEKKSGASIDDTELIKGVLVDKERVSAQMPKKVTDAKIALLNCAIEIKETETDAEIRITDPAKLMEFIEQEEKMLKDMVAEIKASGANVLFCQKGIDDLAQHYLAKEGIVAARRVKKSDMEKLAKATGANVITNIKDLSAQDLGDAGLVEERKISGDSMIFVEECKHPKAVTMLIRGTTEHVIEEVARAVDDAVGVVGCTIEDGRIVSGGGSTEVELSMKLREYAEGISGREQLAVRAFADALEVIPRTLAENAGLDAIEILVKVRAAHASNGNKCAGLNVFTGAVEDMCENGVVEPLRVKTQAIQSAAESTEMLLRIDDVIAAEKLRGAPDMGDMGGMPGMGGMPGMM
Flap endonuclease 1 (Homo sapiens), sequence (P39748 whole entry, looked up): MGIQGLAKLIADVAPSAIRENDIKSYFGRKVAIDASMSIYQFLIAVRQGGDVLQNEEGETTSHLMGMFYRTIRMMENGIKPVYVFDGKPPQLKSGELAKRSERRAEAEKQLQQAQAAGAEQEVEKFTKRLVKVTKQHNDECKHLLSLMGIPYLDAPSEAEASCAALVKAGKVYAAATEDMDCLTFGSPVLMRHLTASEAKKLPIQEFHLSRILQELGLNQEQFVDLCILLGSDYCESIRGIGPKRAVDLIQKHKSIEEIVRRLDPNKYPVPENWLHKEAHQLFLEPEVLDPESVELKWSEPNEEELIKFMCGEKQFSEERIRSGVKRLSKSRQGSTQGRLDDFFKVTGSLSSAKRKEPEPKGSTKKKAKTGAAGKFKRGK
Thioredoxin reductase 1, cytoplasmic (Rattus norvegicus), sequence (O89049 whole entry, looked up): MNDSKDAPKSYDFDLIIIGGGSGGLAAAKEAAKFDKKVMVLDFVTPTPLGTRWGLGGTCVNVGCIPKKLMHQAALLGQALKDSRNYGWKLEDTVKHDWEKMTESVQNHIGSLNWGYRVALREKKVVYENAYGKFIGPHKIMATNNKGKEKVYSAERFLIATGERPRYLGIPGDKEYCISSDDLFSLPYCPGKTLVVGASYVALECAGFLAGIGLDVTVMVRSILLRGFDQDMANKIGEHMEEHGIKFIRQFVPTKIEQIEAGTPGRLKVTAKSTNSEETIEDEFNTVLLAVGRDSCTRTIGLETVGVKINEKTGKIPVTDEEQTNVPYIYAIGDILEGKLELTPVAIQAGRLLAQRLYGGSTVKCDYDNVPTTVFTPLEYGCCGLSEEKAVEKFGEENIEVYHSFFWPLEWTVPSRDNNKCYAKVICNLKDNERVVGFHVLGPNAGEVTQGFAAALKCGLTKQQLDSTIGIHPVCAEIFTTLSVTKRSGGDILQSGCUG
DNA polymerase III PolC-type (Bacillus subtilis (strain 168)), sequence (P13267 whole entry, looked up): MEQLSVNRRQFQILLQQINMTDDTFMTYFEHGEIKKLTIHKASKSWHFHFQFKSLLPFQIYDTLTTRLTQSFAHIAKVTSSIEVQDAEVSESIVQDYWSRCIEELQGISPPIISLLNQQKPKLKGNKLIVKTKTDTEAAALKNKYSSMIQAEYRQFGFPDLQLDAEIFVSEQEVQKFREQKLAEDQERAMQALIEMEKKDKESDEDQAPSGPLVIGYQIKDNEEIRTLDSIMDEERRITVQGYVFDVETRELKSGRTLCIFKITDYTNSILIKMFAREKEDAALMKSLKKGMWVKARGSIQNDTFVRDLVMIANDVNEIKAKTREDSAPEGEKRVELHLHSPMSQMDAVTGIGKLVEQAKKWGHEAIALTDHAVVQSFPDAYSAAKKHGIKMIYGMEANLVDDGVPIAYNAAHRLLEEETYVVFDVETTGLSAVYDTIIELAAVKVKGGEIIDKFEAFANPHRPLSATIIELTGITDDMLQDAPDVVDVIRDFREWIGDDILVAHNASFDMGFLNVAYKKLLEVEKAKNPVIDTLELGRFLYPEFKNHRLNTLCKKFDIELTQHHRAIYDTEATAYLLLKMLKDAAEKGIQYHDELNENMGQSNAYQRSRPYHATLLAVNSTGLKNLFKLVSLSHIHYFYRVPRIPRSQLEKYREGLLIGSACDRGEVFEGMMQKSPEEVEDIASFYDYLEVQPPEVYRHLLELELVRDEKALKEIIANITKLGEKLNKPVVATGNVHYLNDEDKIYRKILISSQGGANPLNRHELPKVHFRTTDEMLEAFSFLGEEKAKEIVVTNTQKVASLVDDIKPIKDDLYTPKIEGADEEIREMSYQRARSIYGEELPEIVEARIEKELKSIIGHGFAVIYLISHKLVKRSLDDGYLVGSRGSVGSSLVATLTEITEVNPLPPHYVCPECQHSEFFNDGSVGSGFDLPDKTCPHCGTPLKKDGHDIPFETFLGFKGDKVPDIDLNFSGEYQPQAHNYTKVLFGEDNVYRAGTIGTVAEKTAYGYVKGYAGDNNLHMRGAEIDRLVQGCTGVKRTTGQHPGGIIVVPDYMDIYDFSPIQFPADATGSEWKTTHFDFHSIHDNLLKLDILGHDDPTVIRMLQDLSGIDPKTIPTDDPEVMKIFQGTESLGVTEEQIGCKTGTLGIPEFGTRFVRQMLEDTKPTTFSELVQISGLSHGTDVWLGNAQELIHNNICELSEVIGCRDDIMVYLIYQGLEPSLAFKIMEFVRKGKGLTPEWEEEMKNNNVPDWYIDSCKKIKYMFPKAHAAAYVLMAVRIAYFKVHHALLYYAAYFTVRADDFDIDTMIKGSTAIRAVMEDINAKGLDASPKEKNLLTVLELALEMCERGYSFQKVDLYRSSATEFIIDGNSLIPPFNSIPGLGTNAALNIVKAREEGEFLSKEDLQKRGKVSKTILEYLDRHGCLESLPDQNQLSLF
Tumor susceptibility gene 101 protein (Homo sapiens), sequence (Q99816 whole entry, looked up, the tested form may be a part): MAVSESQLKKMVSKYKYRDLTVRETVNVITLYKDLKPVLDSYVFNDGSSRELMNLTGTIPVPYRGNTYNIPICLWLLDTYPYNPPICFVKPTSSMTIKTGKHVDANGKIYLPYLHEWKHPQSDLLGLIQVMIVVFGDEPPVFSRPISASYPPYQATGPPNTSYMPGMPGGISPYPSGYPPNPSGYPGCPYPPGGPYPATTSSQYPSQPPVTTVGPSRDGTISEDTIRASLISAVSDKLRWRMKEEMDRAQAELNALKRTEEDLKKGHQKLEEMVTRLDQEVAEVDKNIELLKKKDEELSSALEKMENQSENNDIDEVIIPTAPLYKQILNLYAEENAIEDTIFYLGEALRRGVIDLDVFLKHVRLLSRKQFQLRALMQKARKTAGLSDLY

CC(N)=NCCCC[C@@H](N)C(=O)O
not listed: [16] | [17] | [18] | [19]
inactive: all other assays above

NC(N)=[N+]1CCc2ccccc2C1
not listed: [18] | [19]
inactive: all other assays above

Nc1nc2[nH]c(=O)cnc2c(=O)[nH]1
not listed: [10] | [12] | [13] | [15] | [16] | [17]
inactive: all other assays above

NC1CONC1=O (stereo unspecified)
not listed: [11] | [18]
inactive: all other assays above

NC/C=C\C(=O)O
not listed: [18]
inactive: all other assays above

Nc1ncnc2c1ncn2C1CCCC1
not listed: [10] | [15] | [16] | [18]
inactive: all other assays above

O=C(O)c1ccccc1Nc1ccccc1
not listed: [10] | [11] | [15]
inactive: all other assays above
